In PubChem BioAssay AID485272 (The Scripps Research Institute Molecular Screening Center, 2010) one finds inhibition data, which are given here for 92 molecules.

SMILES strings stand for the structures. The campaign covered roughly 330,000 compounds. About 1,300 (0.39%) were called active. Many of the other results were omitted from the sample, so actives are more common in it than they were. A number with no mark means an inactive call.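 Rule for the calls: active = percent inhibition above a cutoff equal to the mean of all tested compounds plus 3 SD (cut at about 15% in these data); inactive = the rest.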

Broadly, the inhibition is the change of the read-out against control, counted positive when it falls.

Sequence of Protein-arginine deiminase type-4 (Homo sapiens) (Q9UM07 whole entry, looked up): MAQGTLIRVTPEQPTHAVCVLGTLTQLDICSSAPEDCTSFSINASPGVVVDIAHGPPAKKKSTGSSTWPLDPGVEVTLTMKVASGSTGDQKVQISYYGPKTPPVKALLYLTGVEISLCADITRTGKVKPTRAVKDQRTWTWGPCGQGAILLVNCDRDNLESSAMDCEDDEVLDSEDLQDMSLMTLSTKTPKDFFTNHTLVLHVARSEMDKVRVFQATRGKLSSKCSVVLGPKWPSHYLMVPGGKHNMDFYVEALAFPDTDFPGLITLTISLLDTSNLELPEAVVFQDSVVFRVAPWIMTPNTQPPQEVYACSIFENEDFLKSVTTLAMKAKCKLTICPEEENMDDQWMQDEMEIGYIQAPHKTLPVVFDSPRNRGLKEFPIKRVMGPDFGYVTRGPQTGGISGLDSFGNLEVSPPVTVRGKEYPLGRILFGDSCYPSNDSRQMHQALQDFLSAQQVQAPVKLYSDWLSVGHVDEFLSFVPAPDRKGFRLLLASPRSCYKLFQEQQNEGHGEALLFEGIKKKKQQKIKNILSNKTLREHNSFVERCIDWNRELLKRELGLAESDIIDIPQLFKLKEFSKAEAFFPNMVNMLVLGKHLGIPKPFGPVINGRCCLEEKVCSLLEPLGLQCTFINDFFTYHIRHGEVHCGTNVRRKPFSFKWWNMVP

This assay concerns the target Protein-arginine deiminase type-4 (Homo sapiens) (UniProt Q9UM07). As to the kind of experiment: human PAD4 inhibitors, primary screen, biochemical, fluorescence polarization, 1536-well format (AID 485272).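 Note: 0% = PAD4 with RCA probe and DMSO and 100% = probe without PAD4.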 To be noted: recombinant PAD4, RCA probe fluorescence polarization; at 6.36 µM; active compounds read high. (In fluorescence polarisation assays a small probe gives low polarisation when free and higher when bound to something large.)
Consider `Oc1ccc(N=Cc2sc3ccccc3c2Cl)cc1`, for which the inhibition was 19.9% (active). `Cc1cc(=O)[nH]c(SCc2cccc(F)c2)n1`: the inhibition was 3.23%. For `COc1ccc(C2(O)C(=O)Nc3ccccc32)cc1` (configuration not stated) the value was 0.37%. For `CN1c2ccc(C=O)c3c(C=O)ccc(c23)N(C)C1(C)C` the value was 54.5% (active); for `Cc1ccc(C)c(S(=O)(=O)N2CCCOC2CNC(=O)C(=O)NC2CCCCC2)c1` (configuration not stated), -5.07%; for `COc1ccccc1OCCC(=O)OCC(=O)NC(=O)NC(C)(C)C`, 6.96%. For `COc1ccc(C)cc1Nc1nc(C)nc2c1oc1ccccc12` the value was 1.33%; for `O=C(NC(=S)Nc1ccc(Cl)cc1Cl)C1CC1`, 1.69%. Regarding `CCC(CO)Oc1cc(NC(=O)c2cccc(F)c2)c2ncn(C(C)C)c2c1` (configuration not stated), the inhibition was 3.9%. The same measure for `CCc1ccc2c(c1)C1(NN=C(c3ccccc3)S1)C(=O)N2` (configuration not stated): -9.11%. Consider `Nc1scc[n+]1Cc1cccc2cccnc12`, for which the inhibition is -3.55%. The same measure for `CN(C)N1C(N)=C(C#N)C(c2ccc(Br)cc2)C2=C1CCCC2=O` (configuration not stated): -7.04%; for `Cn1c(=O)cc(OCC(=O)N2CCN(c3ccccc3F)CC2)c2ccccc21`: -3.43%. For `COc1cc2ccccc2cc1C(=O)Nc1ccc(N2CCOCC2)cc1` the value was 7.08%. Consider `Nc1ccc(Nc2ccccc2)cc1`, for which the inhibition is 20.8% (active). The same measure for `CC(C)CC(=O)NC(=S)Nc1ccc(F)cc1F`: -0.18%; for `CCC(C(=O)OC)n1cnc2scc(-c3ccc(C)cc3)c2c1=O` (configuration not stated): 0.23%.

Take `COC(=O)c1ccc(CN2CCCC(C(=O)Nc3cccc(-n4cnnn4)c3)C2)cc1` (configuration not stated): the inhibition is -3.14%. For `COC(=O)CCCC1=CC2=CC(=O)C(C)(OC(=O)c3cccs3)C(=O)C2=CN1CC1CC1` (configuration not stated) the value was 18.5% (active); for `Cc1nn(-c2ccccc2)c(C)c1NC(=O)COC(=O)c1cc(Cl)ccc1O`, 2.71%; for `Cc1ccc2c(c1)N(C(=O)CCC(=O)NCc1cccnc1)CCO2`, -2.36%.

On to `CCCCCNC(=O)Cc1ccc(OC)cc1`, for which the inhibition was 1.91%.

`O=C(NCCSCc1ccccc1)c1ccc(Cl)c(S(=O)(=O)N2CCOCC2)c1`: the inhibition was 1.45%.

As to `Cc1cc(O)ccc1-c1cnc2ccccc2n1`, the inhibition was 28.5% (active). With `CCOC(=O)c1cc(NC(=O)SCC(=O)O)c(C)nc1C`, the inhibition was 2.33%. The same measure for `COc1ccc(CCNC(=S)NC(=O)/C=C/c2ccc(C)cc2)cc1OC`: 0.57%; for `COC(=O)c1noc(C)c1-c1ccnn1C(=O)c1ccc(Cl)cc1`: -7.73%.

Take `COc1ccccc1CNC(=O)C1CCN(c2nc3ccccc3o2)CC1`: the inhibition is 23% (active). Consider `COC(=O)c1ccc(NC(=O)CSc2nncn2-c2cccnc2)cc1`, for which the inhibition is 6.18%.

In the case of `Cc1ccc(N=C2NC(=O)c3cccc([N+](=O)[O-])c32)cc1`, the inhibition was -1.46%. On to `CCc1ccccc1NC(=S)Nc1cc(OC)c(NC(=O)C(C)C)cc1OC`, for which the inhibition is 41.1% (active). The same measure for `Cc1cc(Nc2ccccc2)n(C(=O)c2ccc(N)cc2)n1`: -3.04%; for `COc1ccccc1N1CC(C(=O)NCCN2C(=O)S/C(=C\c3cccnc3)C2=O)CC1=O` (configuration not stated): 1.63%; for `COc1ncnc2c1N=C1CC(C)(C)CC(N)=C1S2`: 16.7% (active). For the molecule `Cc1cc(C)c2c(Cn3ccnc3)cc(=O)oc2c1`, the inhibition is -4.75%. For `COc1cccc(NC(=O)C2c3cc(OC)c(OC)cc3C(=O)N(C)C2c2cccnc2)c1` (configuration not stated) the value was 69.3% (active); for `CCOC(=O)Cn1nnnc1C`, -0.83%; for `O=C(O)c1ccc(COc2c(F)c(F)cc(F)c2F)o1`, -4.92%.

As for `O=C(NCCCN1CCN(c2ccc(F)cc2)CC1)Nc1ccc([N+](=O)[O-])cc1`, the inhibition is -8.31%. The same measure for `CCc1ccc(OC(C)C(=O)Nc2ccc(S(=O)(=O)Nc3cc(C)on3)cc2)cc1` (configuration not stated): -0.06%; for `COc1ccc(C2NC(=S)NC3=C2CCc2ccccc23)cc1OC` (configuration not stated): 19.6% (active); for `COc1ccc(-c2nc(CS(=O)CC(=O)NCc3ccccc3)c(C)o2)cc1OC` (configuration not stated): 6.4%. For `Oc1ccc2ccccc2c1N=Nc1nccs1` the value was 2.91%; for `CCCC1=Nc2cc(C(=O)NCc3ccco3)ccc2Sc2ccccc21`, -2.78%; for `O=C(NCCCO)c1cc2c([nH]c3ccccc32)c(-c2ccc(F)cc2)n1`, 35.7% (active).

Regarding `C=C1CCC(N(O)c2cc(C)on2)C(=C)CCC2C1CC2(C)C` (configuration not stated), the inhibition is -6.2%. For `CN1C(=O)c2cccc3c(N)ccc(c23)C1=O` the value was 24% (active); for `CCCCN(C)CCNC(=O)CSCc1ccc(C)cc1`, -2.21%; for `N#CC1=C(N)C(C#N)(C#N)[C@H](c2ccsc2)[C@H]2COCC=C12`, -0.34%. On to `Cc1ccc(-c2nn(-c3ccccc3)cc2/C=C2\SC(=S)N(CCCCCC(=O)O)C2=O)o1`, for which the inhibition was -0.43%. As to `Cc1ccc(NC(=O)C(C)c2cccc(C(=O)c3ccccc3)c2)cc1` (configuration not stated), the inhibition is 1.32%. With `O=C(N1CCOCC1)N(Cc1ccccc1)c1ccccn1`, the inhibition is -6.6%. For `CCOC(=O)CN(C(=O)COc1nc(C)cc(C)c1C#N)c1ccc(Cl)cc1` the value was 5.17%. For `CC(=O)N(CN1C(=O)C2C3C=CC(C3)C2C1=O)c1cccc(Cl)c1` (configuration not stated) the value was -2.02%. In the case of `Cc1nn(C)c(C)c1NS(=O)(=O)c1ccc(OC(F)(F)F)cc1`, the inhibition is -4.79%.

As for `Cc1cc(C(=O)CSc2nc(N)cc(=O)[nH]2)c(C)n1CCc1ccc(Cl)cc1`, the inhibition is 23.8% (active).

Turning to `O=C(NC1CCCCC1)c1ccc(-c2ccc(Cl)cc2)o1`, the inhibition is 0.31%. As for `Cc1ccc(Nc2ccccc2N)cc1`, the inhibition was -6.09%. Regarding `CC(=O)Oc1ccccc1C(=O)Nc1ncc([N+](=O)[O-])s1`, the inhibition was 21.3% (active). On to `CCOCC(=O)NCc1ccc2c(c1)cc(C)n2C`, for which the inhibition is 6.21%.

For `Cc1c2cnn(CC(=O)NCc3ccccn3)c(=O)c2c(C)n1Cc1ccc(Cl)cc1`, the inhibition was 1.37%. In the case of `Cc1cc(C)n(-c2nnc(C)n2NC(=O)c2cccc(Cl)c2)n1`, the inhibition was -3.56%. `Cc1nn(C(=O)c2ccoc2C)c(N)c1-c1ccccc1`: the inhibition was 17.4% (active). As for `Nc1ccc2nc3c(=O)[nH]c(=S)[nH]c3nc2c1`, the inhibition was 31.8% (active). The same measure for `OC1CSc2nc3ccccc3n2C1` (configuration not stated): -1.87%; for `O=C(Nc1ccc(N2CCOCC2)cc1)c1cccc(S(=O)(=O)N2CCOCC2)c1`: -3.19%.

On to `COc1ccc(S(=O)(=O)N(CC(=O)NCc2ccco2)c2ccc(F)cc2)cc1`, for which the inhibition was -1.25%. With `O=C(Cn1c2[n+](c3ccc(C(F)(F)F)cc31)CCCCC2)Nc1c(F)cccc1F`, the inhibition was -5.07%. For `Clc1ccc(-c2cc(COc3ccccc3)no2)cc1Cl` the value was -0.83%. With `CC(=O)c1cccc(NC(=O)N2CCCC2C(=O)NCCC(C)C)c1` (configuration not stated), the inhibition is -0.58%. For `COc1ccc(OCc2ccc(-c3nc4ccccc4c(=O)n3N)o2)cc1` the value was 1.08%; for `CC(C)=C1C2CCC1C1C(=O)N(NC(=O)c3ccco3)C(=O)C21` (configuration not stated), -4.39%. `O=C(NNC(=O)c1cccc(S(=O)(=O)Nc2ccc(Cl)cc2)c1)c1ccc(=O)[nH]c1`: the inhibition is 0.33%. Regarding `CC(=O)Nc1ccccc1Sc1ccc2c3c(cccc13)C(=O)N(c1ccc(C)cc1)C2=O`, the inhibition was 1.13%. Turning to `CC(C)C(C)(C#N)NC(=O)CSc1nncn1-c1ccccc1` (configuration not stated), the inhibition is -0.3%. Regarding `CCOc1ccc(S(=O)(=O)n2ccnc2)c2ccccc12`, the inhibition was 3.78%. Turning to `O=C(CSc1nc2ccccc2c(=O)n1Cc1ccc(F)cc1)NCC1CCCO1` (configuration not stated), the inhibition is -1.2%. `CCCCNC(=O)Nc1c(C)cc(SC#N)cc1C`: the inhibition is 39.1% (active). Take `CC(=O)n1c(C=Nc2ccccc2)c(O)c2ccccc21`: the inhibition is -8.69%.

Take `CCOc1ccc(C2NC(=S)NC3=C2CCc2ccccc23)cc1` (configuration not stated): the inhibition was -0.5%.

As for `CCOc1ccc(C(c2c(C)[nH][nH]c2=O)c2c(C)[nH][nH]c2=O)cc1OCC`, the inhibition is -2.1%. `Cc1c(C(=O)Nc2cccc(Cl)c2)cn2c(nc3ccccc32)c1C#N`: the inhibition was -8.49%.

As for `COc1ccc(/C=C(\NC(=O)c2ccc(OCC(C)C)cc2)C(=O)OCc2ccco2)cc1`, the inhibition was 1.51%. The same measure for `O=C(CCn1c(SCC(=O)c2ccccc2)nc2ccccc2c1=O)NCc1ccc(F)cc1`: 67.8% (active).

For the molecule `Cc1cc(C)cc(NC(=O)CN2C(=O)c3ccccc3C2=O)c1`, the inhibition is 4.21%. Turning to `Cc1ccc(/C=C2\CCn3c2nc2cc(C(=O)O)ccc2c3=O)c(C)c1`, the inhibition is -1.1%. With `CCOc1[nH]n(-c2ccc(Cl)cc2)c(=O)c1C=Nc1ccc(O)cc1`, the inhibition was 26.1% (active). The same measure for `COc1cccc(N2CC(NS(=O)(=O)c3cccs3)CC2=O)c1` (configuration not stated): -3.8%; for `O=C(Nc1ccc2oc(-c3ccccc3F)nc2c1)c1ccco1`: -5.36%; for `COc1cnn(-c2ccc([N+](=O)[O-])cc2)c(=O)c1Cl`: 3.88%. The same measure for `COc1ccc(N2CC(C(=O)NCCN3C(=O)S/C(=C\c4cccnc4)C3=O)CC2=O)c(OC)c1` (configuration not stated): 101% (active); for `O=C1COc2ccc(S(=O)(=O)Nc3ccc(OC(F)(F)F)cc3)cc2N1`: -0.73%.
